Screening results: PubChem, National Center for Advancing Translational Sciences (NCATS)
Pf growth 96h: P. falciparum growth inhibition at 96 hour, primary screen for plastid delayed-death inhibitors. 320,000 tested, 6.9% active. P. falciparum luciferase reporter growth, 96 h. Potency, µM (top dose mostly 28.7 µM), inactives show at the top dose activity change, negative = inhibition, usual class: inhibitors. AID 504834; active means well fitted inhibition curve with a large enough effect; inconclusive means small, poorly fitted or top-dose-only effect, or another doubt; inactive means no such curve, though single readings can be large or run the other way; further: potency means the concentration at half of the fitted maximal effect; on the % scale 0 is the no-effect control and ±100 the full control effect
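Compounds incubated with erythrocytes infected by luciferase-expressing P. falciparum (2% hematocrit, 0.05% parasitemia final) for 96 hours, 37 C in 5% CO2. Growth inhibition scored as decreased luciferase luminescence.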
Pf growth 48h: inhibits P. falciparum growth in the first generation, 48 h; Potency, µM (doses to about 28.7 µM), inactives show top-dose activity change, negative = inhibition, hits mostly inhibitors; P. falciparum luciferase growth in erythrocytes, 48 h; 310,000 tested, 5.9% active; active means well fitted inhibition curve with a large enough effect; inconclusive means small, poorly fitted or top-dose-only effect, or another doubt; inactive means no such curve, though single readings can be large or run the other way; further: potency means the concentration at half of the fitted maximal effect; on the % scale 0 is the no-effect control and ±100 the full control effect
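A one-generation exposure of luciferase-tagged malaria parasites in RPMI 1640/Albumax erythrocyte culture, 37 C and 5% CO2. Inhibition is inferred from decreased luminescence after adding detection reagent.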
CHX counter: affects cycloheximide protein synthesis inhibition readout, counter-screen. AID 2314. max response, %. 300,000 tested, 12% active. cell reporter, cycloheximide protein synthesis inhibition counterscreen; in the data active means max response mostly above about 13%, no sharp cut-off; inactive means mostly below about 14%; further: read at 38.3 µM for the half of the compounds with a filed dose; 0% is about no effect
SARS PLpro yeast: SARS-CoV PLP inhibition in yeast. Potency, µM (top dose mostly 32.9 µM), without a hit: at the top dose activity, positive = growth rescue, hits mostly activators. AID 485353. 330,000 tested, 0.19% active. S. cerevisiae expressing SARS-CoV PLpro, growth rescue; further: potency means the concentration at half of the fitted maximal effect; 0% is about no effect; nearly all actives have a fitted effect of over 55% in size
NS1 function inh: inhibitors of influenza NS1 protein function | Potency, µM (doses to about 46.1 µM), inactives show at the highest dose activity, positive = more growth | 270,000 tested, 0.4% active; further: potency means the concentration at half of the fitted maximal effect; actives are rising curves; nearly all actives have a fitted effect of over 50% in size
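A cell-based growth assay was used: compounds that relieve NS1-induced slow growth of budding yeast raise OD600. Assay medium was yeast nitrogen base with ammonium sulphate and -URA supplement, pH 6.0, with 2% galactose.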
Shiga inhibitor: blocks Shiga toxin action in Vero cells; Vero cells, Shiga toxin protein synthesis inhibition reporter; inhibition, % at 38.7 µM; 290,000 tested, 9.2% active; in the data active means inhibition mostly above about 28%, no sharp cut-off; inactive means mostly below about 43%; further: 0% is about no effect
Starred values were filed as active, the others as inactive; u = inconclusive; x = no result given; [ ] = remark or other dose. The list is not random: actives were taken first. Their share in the collection is about 21%. Unless noted, the call rests on the fitted dose curve.

SMILES	Pf growth 96h	Pf growth 48h	CHX counter	SARS PLpro yeast	NS1 function inh	Shiga inhibitor
CCCCn1c(O)c(C(C)=NCc2ccc(F)cc2)c(=O)[nH]c1=O	6.57µM*	-13.5%	-6.5	6.1%	-2.3%	-22.0
CC(C)(C)c1ccc(C(=O)Nc2ccc(S(=O)(=O)Nc3cnc4ccccc4n3)cc2)cc1	9.4%	13.1µM*	-2.1	-0.5%	5.8%	3.5
CCCOC(=O)c1ccc(NC(=O)c2cnccn2)cc1	106.8%	68.2%	26.0*	-3.4%	-21.1%	50.8*
CCOC(=O)N1CCN(CC(O)COc2c(C)cc(C)cc2C)CC1 (stereo not given)	133.3%	14.8%	-5.8	1.6%	-4.1%	1.9
Cc1nc(NC(=O)C2CCCCC2C(=O)O)sc1C (stereo not given)	u	-17.9%	-3.1	0.5%	-10.4%	0.9
Cc1ccc(/C=N/NC(=O)c2n[nH]c3c2CCCC3)cc1	67.9%	80.0%	32.4*	-0.9%	-2.5%	53.4*
CC(=O)Nc1ccc(NC(=O)CSc2nncn2C)cc1	u	11.6%	-1.9	2.8%	11.2%	-11.7
O=C(c1ccco1)[C@@H]1[C@@H]2C(=O)N(c3ccc(F)cc3)C(=O)[C@@H]2[C@H]2C=Cc3ccccc3N21	3.7µM*	u	9.4	-19.0%	u	22.7
CCCc1sc(N/N=C/c2ccccn2)nc1-c1ccc(F)cc1	31.0%	2.62µM*	25.2*	-32.0%	12.4%	52.4*
CCC(=NCC1CCCO1)c1c(O)n(Cc2ccccc2)c(=O)[nH]c1=O (stereo not given)	-19.1%	-20.2%	-4.5	-4.0%	4.9%	-2.5
O=C(O)[C@@H]1CCCN1Cc1ccc2c(c1)OCO2	x	x	x	x	-5.6%	x
O=C(CN1CCSc2ccccc21)NCCCc1ccccc1	u	85.2%	37.3*	0.2%	x	85.7*
CCc1ccc(-c2nc(CN3CCC(C(=O)NCCN(CC)c4ccccc4)CC3)c(C)o2)cc1	-1.3%	u	-0.7	-12.3%	-2.1%	-6.1
COc1cccc(/C=N/n2c(-c3cc(C)[nH]n3)n[nH]c2=S)c1O	40.1%	34.0%	21.1	0.1%	-2.9%	0.8
CCCNC(=O)N1[C@H]2CC[C@@H]1C(C(=O)OC)=C(c1ccc(-c3ccccc3)c(F)c1)C2	u	9.28µM*	x	2.5%	x	x
COc1cc(OC)cc(C(=O)Nc2ccc(NC(=O)c3ccco3)c(C)c2)c1	6.3%	62.2%	0.8	-42.8%	3.5%	36.5
CC(=O)Nc1ccc(C(=O)OCC(=O)NCc2ccccc2)cc1	-8.7%[5.75 µM]	-11.7%	5.5	0.1%	1.6%	2.3
COc1ccc(C(=O)NCc2nnc(SCC(=O)c3ccc(F)cc3)n2C)cc1OC	u	-8.1%	x	1.1%	x	x
Cc1ccc(C(=O)N2CCCC2)cc1S(=O)(=O)Nc1cccc(C)c1C	u	-3.6%	-0.6	0.9%	-0.9%	-15.8
CC1=C(C(=O)Nc2ccccc2)C(c2cccs2)NC(=O)N1 (stereo not given)	-4.7%	4.4%	-7.0	-0.9%	4.8%	-7.8
COc1cc(NC(=O)CN2C(=O)COc3ccc(S(=O)(=O)N4CCCCC4)cc32)cc(OC)c1	10.4µM*	u	8.9	-0.6%	-2.7%	-16.8
CCN1CCCc2cc(CN(CCN3CCOCC3)C(=S)Nc3ccccc3C)ccc21	u	-10.7%	-0.1	0.1%	x	-10.9
Cc1oc(-c2cccc(Cl)c2)nc1CN1CCC(C(=O)NCc2cccnc2)CC1	29.4%	2.62µM*	1.6	-1.8%	0.3%	21.6
Cn1c(-c2ccc(F)cc2)cnc1NCc1cc2c(cc1[N+](=O)[O-])OCO2	40.0%	11.7µM*	32.8*	-15.7%	u	28.0
CC(C)c1ccc(C(CC(=O)O)NC(=O)c2cccs2)cc1 (stereo not given)	24.7%	-2.1%	-3.5	1.3%	x	5.0
SMILES	Pf growth 96h	Pf growth 48h	CHX counter	SARS PLpro yeast	NS1 function inh	Shiga inhibitor
O=C1NC(c2ccc3c(c2)OCO3)Oc2ccccc21 (stereo not given)	5.22µM*	52.3%	-1.0	-3.0%	6.9%	-15.4
CCOC(=O)c1cnc(-n2nc(C)cc2C)nc1NC	-23.5%[5.75 µM]	0.0%	31.6*	-4.0%	-31.2%	28.5
CC(C)CCNC(=O)c1ccc(Cn2c(=S)[nH]c3ccccc3c2=O)cc1	-59.1%	u	-2.4	-0.1%	-0.9%	-1.9
CCCNS(=O)(=O)c1cccc(C(=O)NC2CCCc3ccccc32)c1 (stereo not given)	-20.1%	x	-1.2	17.7%	-5.0%	-21.1
O=C(NCc1cccnc1)C(=O)Nc1nc2ccccc2s1	50.6%	50.8%	38.8*	3.8%	x	93.4*
COc1ccccc1-c1nnc(SCC(=O)c2c(N)n(C3CC3)c(=O)[nH]c2=O)n1C	11.7µM*	u	x	-3.3%	x	x
Cc1nc(C)c(-c2csc(Nc3ccc(O)cc3C)n2)s1	u	u	0.7	3.0%	14.8%	-6.8
O=S(=O)(c1ccc(NC(=S)N/N=C/c2c3ccccc3cc3ccccc23)cc1)N1CCOCC1	u	3.29µM*	8.8	0.6%	9.0%	27.3
COc1cccc(C(=O)Nc2cccc(OCC(=O)c3ccccc3)c2)c1	34.0%	u	20.8*	-0.4%	-4.5%	47.9
COc1ccccc1NC(=O)CC(=O)Nc1ccccc1OC	-58.8%	28.1%	-1.5	-1.0%	0.9%	-1.3
CCc1ccccc1OCC(=O)Nc1ccc(F)c(S(=O)(=O)N2CCOCC2)c1	13.1µM*	u	x	1.4%	x	x
COC(=O)c1[nH]c2cc(OC)ccc2c1NC(=O)CN1CCC(C(N)=O)CC1	-11.9%	6.0%	-4.5	25.2%	2.2%	25.7
O=C(COc1ccc(Cl)cc1Cl)NC(=O)N1CCCCC1	x	102.6%	45.5*	-3.0%	-21.6%	67.2*
COC(=O)C1=C(c2ccc(-c3ccccc3)c(F)c2)C[C@@H]2CC[C@H]1N2C(=O)NCCO	-25.3%	u	x	-8.2%	x	x
CC(C)c1ccccc1NC(=O)Nc1ccc2c(c1)OCO2	u	20.3%	1.8	-5.9%	-5.9%	24.9
CC(C)(C)C(=O)Oc1ccc(S(=O)(=O)Nc2ccccc2C(=O)NCC(=O)O)cc1	13.5µM*	-4.3%	x	x	x	x
Cc1ccc(C(O)(C(=O)NN(C(=O)c2ccccc2)c2ccccc2)c2ccc(C)cc2)cc1	-0.1%	4.8%	-2.9	2.9%	0.7%	-7.6
CC(C)OP(=O)(c1ccc(N(C)C)cc1)C(O)c1ccc(N(C)C)cc1 (stereo not given)	8.0%	-8.4%	-5.2	0.1%	-3.4%	-6.2
CC(=O)Nc1ccccc1/C=C/c1ccc2c(C)ccc(O)c2n1	-23.1%	19.1%	17.1*	1.8%	2.7%	17.6
COc1ccc(/C=C2/N=C(SC3CCOC3=O)N(c3cccc(OC)c3)C2=O)cc1 (stereo not given)	u	u	4.8	2.2%	10.0%	-3.9
